# Results with a measured potency or affinity are listed apart. Active and inactive are the calls of the source.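 The calls were made as follows: active = a dose-response curve fit returns a half-maximal inhibitory concentration, extrapolated values included; inactive = the fit returns no such concentration.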
# Biological target: HMG-CoA reductase [Enterococcus faecalis] (UniProt Q9FD70)
# Assay: inhibitors of E. faecalis class II HMGR, confirmation, biochemical, Enterococcus faecalis (AID 1233)
# Details: purified E. faecalis HMGR, NADPH absorbance 340 nm kinetics; series mostly up to 100 µM
row,Compound,outcome
1,Cc1cnc(NC(=O)CSc2nnc(-c3ccc(Cl)cc3Cl)n2N)s1,inactive
2,O=C(CNC(=O)c1ccc(S(=O)(=O)N2CCCC2)cc1)N/N=C/c1ccc(Cl)cc1,inactive
3,O=C1c2ccccc2C(=O)N1CCN1CCCCC1,inactive
4,CC(=O)N(C)c1nc(N)n(-c2ccccc2)n1,inactive
5,Cc1ccc(-c2cc(C(=O)O)n(-c3ccc(S(N)(=O)=O)cc3)n2)cc1,inactive
6,c1ccc(-c2nnc(SCc3nnc(-c4cccs4)o3)o2)cc1,inactive
7,COc1ccc(C(=O)NCCc2nnc(SCC(=O)Nc3ccccc3F)n2C)cc1,inactive
8,O=C(COC(=O)CSc1cc(Cl)ccc1Cl)Nc1ncc(C(F)(F)F)cc1Cl,inactive
9,O=C(CC1SCCNC1=O)Nc1ccc(F)c(Cl)c1 (stereo not drawn),inactive
10,O=c1c(OC2OC(CO)C(O)C(O)C2O)c(-c2ccc(O)c(O)c2)oc2cc(O)cc(O)c12 (stereo not drawn),inactive
11,O=C(Nc1ccc2c(c1)OCO2)c1ccc(COc2ccc3c(c2)CCC3)o1,inactive
12,O=C(CNC(=O)c1ccccc1)N/N=C/c1cccs1,inactive
13,CCOC(=O)c1c(-c2ccccc2)csc1NC(=S)N(CC)CC,inactive
14,Cc1nc([N+](=O)[O-])c(Br)n1CC(=O)c1cccc([N+](=O)[O-])c1,inactive
15,O=c1cc(CSc2ccc([N+](=O)[O-])cc2)nc2sccn12,inactive
16,Cc1cc(C(=O)N[C@H](c2ccccc2)[C@@]2(C)C[C@@H]2[C@@H](C)C(=O)Nc2ccc3ccccc3c2)no1,inactive
17,Cc1cc(C)c(S(=O)(=O)c2ccccc2)c(OC(=O)c2c(F)cccc2F)n1,inactive
18,CCOC(=O)Cc1csc(NC(=O)COc2cccc(C)c2)n1,inactive
19,COC(=O)c1ccccc1NC(=O)CSc1nnc(CNS(=O)(=O)c2ccc(C)cc2)n1C,inactive
20,O=C(COC(=O)CNC(=O)c1ccccc1F)Nc1ccc2c(c1)OCCO2,inactive
21,O=C(NCc1cccs1)c1cc2c(s1)CS(=O)(=O)C2,inactive
22,CCOC(=O)C(CC)n1cnc2c(nnn2-c2ccc(OC)cc2)c1=O (stereo not drawn),inactive
23,O=C(c1cc([N+](=O)[O-])ccc1N1CCCCC1)N1CCc2ccccc21,inactive

row,Compound,outcome
1,Cc1ccc(Cc2cncc(O)c2)cc1S(=O)(=O)O,inactive
2,O=C(Oc1ccccc1O)c1cccc2ccccc12,inactive
3,COc1ccc(CN2CCN(CCC(C)C)C(CCO)C2)cc1Cn1cccn1 (stereo not drawn),inactive
4,CCc1c(C)nc2ncnn2c1NCCc1ccccc1,inactive
5,CNC(=S)N/N=C(\C)c1ccc(N2CCOCC2)cc1,inactive
6,CN(C)S(=O)(=O)c1cccc(NC(=O)Cn2cc(C(F)(F)F)cc(Cl)c2=O)c1,inactive
7,CCOC(=O)C1=C(COc2ccc(F)cc2Cl)NC(=O)NC1c1cc(C)ccc1C (stereo not drawn),inactive
8,Cc1cc(C)nc(N/N=C2/CCCC/C2=C\c2ccccc2)n1,inactive
9,COc1ccc(/C=C(/C#N)S(=O)(=O)c2ccc(C)cc2)cc1,inactive
10,CCOc1ccc(S(=O)(=O)N(C)CCO)cc1-c1nc2c(C(C)(C)C)nn(C)c2c(=O)[nH]1,inactive
11,O=S1(=O)CC=C(CSC(=S)NC2CCS(=O)(=O)C2)C1 (stereo not drawn),inactive
12,O=C(CSc1nnnn1-c1ccccc1)Nc1ccc(N2CCOCC2)c(Cl)c1,inactive
13,O=C(COC(=O)c1cc(S(=O)(=O)N2CCCCC2)ccc1N1CCOCC1)NC1CCS(=O)(=O)C1 (stereo not drawn),inactive
14,O=C(O)C1CCCNC1 (stereo not drawn),inactive
15,C/C(CC(=O)NC1CCCCC1)=N\NC(=O)COc1ccc(C)cc1Br,inactive
16,COc1ccc(N(C(C)C(=O)N/N=C/c2ccc(OC(C)C)cc2)S(C)(=O)=O)cc1 (stereo not drawn),inactive
17,COc1ccc2c(C)cc(=S)[nH]c2c1,inactive
18,CCc1ccc(NC(=O)CN2C(=O)C(=O)N(Cc3ccccc3)C2=O)cc1,inactive
19,Cc1cccc(C(=O)Nc2cc(=O)n(C)c(=O)n2C)c1,inactive
20,CC[n+]1c(C)n(-c2ccccc2)c2ccc(C(=O)OC)cc21,inactive
21,Cn1c(CO)cnc1SCc1ccc(F)cc1,inactive
22,O=C(O)c1cc(CN2CCOCC2)oc1-c1ccccc1,inactive
23,Cc1cccc(Nc2nnc(SCC(=O)Nc3ncc(C(F)(F)F)cc3Cl)s2)c1C,inactive

row,Compound,outcome
1,COc1ccc(Cc2noc(-c3ccccc3)n2)cc1OC,inactive
2,O=C(COC(=O)CCc1c[nH]c2ccccc12)NC1CCS(=O)(=O)C1 (stereo not drawn),inactive
3,Cc1cc(Cl)ccc1Oc1nccc(N(C)C)c1C#N,inactive
4,COc1ccc2oc(=Nc3ccc(C(=O)O)cc3)c(C(=O)NCc3ccco3)cc2c1,inactive
5,Cc1ccc(NC(=O)CCc2ccc(S(=O)(=O)N3CCOCC3)cc2)c(C)c1,inactive
6,CCOC(=O)C1CCN(C(=O)CN(c2ccc3c(c2)OCCO3)S(C)(=O)=O)CC1,inactive
7,COc1ccc(NC(=O)c2ccc3c(c2)n(C)c(=O)n3C)cc1,inactive
8,O=C(Nc1ccccc1)N1C2CCC1CC(O)(c1cccnc1)C2 (stereo not drawn),inactive
9,CCOC(=O)/C(C#N)=C1/C(=O)N(Cc2ccccc2)c2ccccc21,inactive
10,COc1ccc(C(=O)CSc2nnnn2Cc2ccccc2)cc1,inactive
11,O=C(NCCCn1ccnc1)c1ccc(S(=O)(=O)N2CCOCC2)cc1,inactive
12,Cc1nnc(SCc2ccccc2Cl)n1CC1CCCO1 (stereo not drawn),inactive
13,CCOC(=O)C(=O)Nc1ccc([N+](=O)[O-])cc1OC,inactive
14,CCOC(=O)c1ccc(N(C(=O)c2cnccn2)C(C(=O)NC2CCCCC2)c2cn(C)nc2C)cc1 (stereo not drawn),inactive
15,COCCCNC(=O)CN(c1cc(Cl)ccc1OC)S(=O)(=O)c1ccc(C)c([N+](=O)[O-])c1,inactive
16,CCOC(=O)NC(=O)CN1C(=O)NC(C)(c2ccccc2)C1=O (stereo not drawn),inactive
17,N#CC(=C1CCCC1)c1nc(-c2ccc(Cl)cc2)cs1,inactive
18,COc1ccc(C(=O)NC2CCN(C(=S)NCCc3ccccc3)CC2)cc1,inactive
19,COc1ccc(NC(=S)NCc2cccn2C)cc1,inactive
20,COc1cccc(-c2nnc3sc(-c4cccs4)nn23)c1,inactive
21,NS(=O)(=O)c1ccc(N2C(=O)C3C4CC(C(Br)C4Br)C3C2=O)cc1 (stereo not drawn),inactive
22,Cc1ccc2nc(-c3cc(N)cc(N)c3)oc2c1,inactive

# — PubChem BioAssay AID1233 (SRMLSC, 2008)
